Compound activity deposited in PubChem BioAssay by several laboratories.
SARS 3CLpro inh: SARS-CoV 3CLpro protease inhibitors, primary screen, biochemical, quenched FRET | 0.14% of 290,000 active | inhibition, % at 6 µM | Replicase polyprotein 1ab (Severe acute respiratory syndrome coronavirus), P0C6X7 | recombinant SARS-CoV 3CLpro, quenched FRET peptide cleavage; in the data active = inhibition above about 12%
MazEF act: activators of E. coli MazEF toxin-antitoxin RNase, primary screen, biochemical, fluorescence, uHTS; 0.32% of 350,000 active; activation, % at 20 µM; AID 504720, 2011; Endoribonuclease toxin MazF (Escherichia coli (strain K12)), P0AE70; FAM/BHQ RNA-DNA oligo cleavage fluorescence, 5 h; in the data active = activation above about 50%
BJeLR viability: MLPCN primary cell-based screen for lethality selective to Ras in HRASV12 cells. BJeLR (HRASV12) viability, CellTiter-Glo ATP luminescence, 48 h. inhibition, % (concentration not given with the values). 0.17% of 300,000 active. AID 1554, 2009; in the data active = inhibition above about 50%; inconclusive = no clear call, values can overlap the other calls
PfHsp40 rescue: rescue of yeast from PfHsp40 toxicity, primary screen, S. cerevisiae, ATP luminescence; growth rescue, % at 12.5 µM; AID 504582, 2011; 0.68% of 340,000 active; S. cerevisiae expressing PfHsp40, growth rescue; in the data active = growth rescue above about 28%, passing the limit was not always enough; inconclusive = no clear call, values can overlap the other calls;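 also: yeast W303a lacking pdr1 and pdr3 grown in galactose medium; growth measured after three days at 30 °C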
Y pestis TopoI: Yersinia pestis topoisomerase I inhibitors, primary screen, biochemical, cleavage product accumulation, plate reader, single point | 0.064% of 360,000 active | Y. pestis Topo-I cleavage product accumulation | activity, % at 10 µM; in the data active = activity above about 50%, passing the limit was not always enough; inconclusive = no clear call, values can overlap the other calls
BioA inh-1: M. tuberculosis BioA enzyme inhibitors, primary screen, biochemical, plate reader, single point, HTS; 7,8-diaminopelargonic acid synthase BioA (Mycobacterium tuberculosis); purified M. tuberculosis BioA enzyme; inhibition, % at 9.99 µM; 0.096% of 360,000 active; AID 602481, 2012; in the data active = inhibition above about 40%; inconclusive = no clear call, values can overlap the other calls
BioA inh-2: Mtb BioA enzyme inhibitors, dose response, biochemical, plate reader, cherry-pick samples, set 03; shares compounds with BioA inh-1; purified BioA enzyme; max activity, %; 310 tested, under 10 active; AID 651679, 2012;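 also: top concentration of the dilution series was 10 µM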
Target sequence (P9WQ81 whole entry, looked up): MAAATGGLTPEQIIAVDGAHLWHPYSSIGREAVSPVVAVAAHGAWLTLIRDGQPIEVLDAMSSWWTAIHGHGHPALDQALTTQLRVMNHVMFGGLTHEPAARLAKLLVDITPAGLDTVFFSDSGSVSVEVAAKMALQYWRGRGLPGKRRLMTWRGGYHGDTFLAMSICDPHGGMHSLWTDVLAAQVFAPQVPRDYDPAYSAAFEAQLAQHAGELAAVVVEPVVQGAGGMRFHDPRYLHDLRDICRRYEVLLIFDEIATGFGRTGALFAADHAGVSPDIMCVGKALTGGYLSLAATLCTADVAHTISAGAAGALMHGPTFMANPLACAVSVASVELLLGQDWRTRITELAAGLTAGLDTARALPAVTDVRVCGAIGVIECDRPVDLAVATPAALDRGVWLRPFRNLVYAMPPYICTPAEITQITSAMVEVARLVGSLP
HepG2 cytotox: cytotoxicity in HepG2 cells, dose response, cytotoxicity control, cell-based, plate reader, cherry-pick, two tests; shares compounds with BioA inh-1; max activity, %; 310 tested, under 10 active; AID 651898, 2012
NIH3T3 tox 5: cytotoxicity in NIH3T3 fibroblasts, dose response, cytotoxicity control, cell-based, plate reader, cherry-pick, two tests. 310 tested, under 10 active. shares compounds with BioA inh-1. activity change, negative = cytotoxicity, % at 26 µM. AID 651900, 2012
The depositor's hits bear a star; i = inactive; ? = inconclusive; nt = not tested or not shown. Compounds with a hit are over-represented: about 1.1% of the library has one in this group of screens. Unless noted, no rule for the calls is given here.

SMILES	SARS 3CLpro inh	MazEF act	BJeLR viability	PfHsp40 rescue	Y pestis TopoI	BioA inh-1	BioA inh-2	HepG2 cytotox	NIH3T3 tox 5
C[C@H]1CCCCO[C@@H](CN(C)S(C)(=O)=O)[C@@H](C)CN([C@@H](C)CO)C(=O)c2cc(N(C)C)ccc2O1	nt	nt	nt	nt	nt	-2	nt	nt	nt
COc1cccc(-c2ccc([C@H]3[C@@H](CO)N4CCCCN(Cc5cncnc5)C[C@H]34)cc2)c1	nt	nt	nt	nt	nt	3	nt	nt	nt
COc1ccc(NC(=O)c2ccc(S(=O)(=O)N(C)C)cc2)cc1OC	-2	3	0	0	-3	43*	-8	-5	-5
COc1ccccc1S(=O)(=O)N1CC[C@@H]2[C@H](CO)Nc3ccc(-c4cccc(C#N)c4)cc3[C@@H]21	nt	nt	nt	nt	nt	48*	20	i	1
CCCc1cc(=O)oc2c3c(cc(OCC(=O)NCCCn4ccnc4)c12)OC(C)(C)CC3	5	6	5	1	12	43*	-6	8	-6
CC(=O)N(C)C[C@@H]1Oc2ncc(C#Cc3ccccn3)cc2C(=O)N([C@@H](C)CO)C[C@H]1C	nt	nt	nt	nt	nt	-8	nt	nt	nt
CCCCCCCOC(=O)C1=C(C)Nc2ncnn2C1c1cccs1 (stereo not drawn)	-3	16	6	2	-7	nt	nt	nt	nt
CCc1nnc(NC(=O)CCC(=O)N2CCN(Cc3cc(F)ccc3OC)CC2)s1	-8	2	2	1	28	1	nt	nt	nt
O=C(Nc1ccc(F)c(F)c1)C1CCN(S(=O)(=O)c2cccs2)CC1	nt	2	nt	1	-1	58*	-9	14	-5
CC(C)NC(=O)Nc1ccc2c(c1)C(=O)N(C)[C@@H]1CC[C@H](CC(=O)NCC(F)(F)F)O[C@H]1CO2	nt	nt	nt	nt	nt	6	nt	nt	nt
O=C(Nc1ccc2c(c1)[C@H]1C[C@@H](CC(=O)N3CCc4ccccc4C3)O[C@@H](CO)[C@H]1O2)c1cccnc1	nt	nt	nt	nt	nt	42*	-6	i	-5
CC(=O)c1ccc(N2CCN(C(=O)Cc3cccs3)CC2)cc1	-1	8	5	0	-14	49*	-6	15	0
COc1ccc(NC(=O)N(C)C[C@H]2OCCCC[C@@H](C)Oc3ccc(NC(=O)C4CCCCC4)cc3C(=O)N([C@H](C)CO)C[C@@H]2C)cc1	nt	nt	nt	nt	nt	3	nt	nt	nt
COc1ccccc1S(=O)(=O)N[C@H]1CC[C@@H](CCn2cc(C3CC3)nn2)O[C@H]1CO	nt	nt	nt	nt	nt	-4	nt	nt	nt
CC(=O)c1ccc(N2CCN(C(=O)Cc3ccccc3)CC2)c(F)c1	-2	-5	-5	-1	6	55*	-5	20	2
COc1ccc(NC(=O)N(C)C[C@H]2Oc3c(NC(=O)Nc4ccc(F)cc4)cccc3C(=O)N([C@H](C)CO)C[C@@H]2C)cc1	nt	nt	nt	nt	nt	7	nt	nt	nt
CC(=O)Nc1ccc(OCC(O)Cn2c3ccccc3c3ccccc32)c(C)c1 (stereo not drawn)	3	-12	5	9	15	1	nt	nt	nt
O=[N+]([O-])c1ccc(CS(=O)c2ccccc2)cc1 (stereo not drawn)	nt	7	nt	0	1	nt	nt	nt	nt
CC(CNC(=O)CCCn1ncn2c(cc3occc32)c1=O)c1ccccc1 (stereo not drawn)	6	-11	12	0	10	67*	-9	-13	-5
CO[C@@H]1CN(C)C(=O)c2ccc(NS(=O)(=O)c3ccccc3)cc2OC[C@H](C)NC[C@H]1C	nt	nt	nt	nt	nt	2	nt	nt	nt
O=C(c1cccc(F)c1)N1CC[C@@H]2[C@@H](CO)Nc3ccc(-c4cccc(F)c4)cc3[C@@H]21	nt	nt	nt	nt	nt	98*	-11	i	-9
O=C(Nc1nc(-c2ccccn2)cs1)C1CC1	-5	-9	-1	0	-3	-2	nt	nt	nt
O=C(Cc1ccccc1)N1CC[C@@H]2[C@H]1c1cc(Br)ccc1N[C@@H]2CO	nt	nt	nt	nt	nt	86*	7	i	-8
C[C@H]1CN([C@@H](C)CO)C(=O)c2cc(-c3ccccc3)cnc2O[C@H]1CN(C)C(=O)c1cccc(F)c1	nt	nt	nt	nt	nt	0	nt	nt	nt
C[C@H]1CN([C@@H](C)CO)S(=O)(=O)c2ccc(-c3cncnc3)cc2O[C@@H]1CN(C)C(=O)CN(C)C	nt	nt	nt	nt	nt	-2	nt	nt	nt
